The values below come from PubChem BioAssay AID1851 (National Center for Advancing Translational Sciences (NCATS), 2009).

Screen size: about 16,000 compounds; about 5,100 (32%) were called active. Inconclusive results (about 25%) are left out. Some of the results follow. Unmarked numbers belong to inactive results. The call rests on the fitted dose curve; in most records, active means well fitted curve in the direction sought with a large enough effect; inconclusive means small, poorly fitted or top-dose-only effect, or effect the other way; inactive means no such curve, though single readings can be large or run the other way.
On the % scale 0 is the no-effect control and ±100 the full control effect.

In this assay the target is Cytochrome P450 3A4 (Homo sapiens) (UniProt P08684). As to the kind of experiment: Cytochrome panel assay with activity outcomes. To be noted: recombinant CYP, pro-luciferin dealkylation, luminescence, p450-cyp3a4; series mostly up to 57.1 µM; activity, negative = inhibition: at the top concentration.
Chain of Cytochrome P450 3A4 (Homo sapiens) (P08684 whole entry, looked up): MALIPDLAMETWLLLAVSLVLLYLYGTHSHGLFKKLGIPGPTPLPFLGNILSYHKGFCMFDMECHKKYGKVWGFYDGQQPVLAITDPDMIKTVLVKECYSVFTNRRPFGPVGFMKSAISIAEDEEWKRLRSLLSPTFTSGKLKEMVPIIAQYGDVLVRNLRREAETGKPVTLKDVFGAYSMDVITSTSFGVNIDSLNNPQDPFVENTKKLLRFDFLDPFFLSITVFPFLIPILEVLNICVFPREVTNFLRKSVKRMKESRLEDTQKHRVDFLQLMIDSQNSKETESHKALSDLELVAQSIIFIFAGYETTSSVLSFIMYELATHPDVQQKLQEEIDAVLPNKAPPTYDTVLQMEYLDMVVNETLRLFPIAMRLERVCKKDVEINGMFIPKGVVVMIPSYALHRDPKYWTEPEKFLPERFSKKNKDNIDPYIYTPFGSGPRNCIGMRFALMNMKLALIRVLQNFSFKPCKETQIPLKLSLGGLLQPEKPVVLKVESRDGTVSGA
Regarding `NS(=O)(=O)c1cc(C(=O)O)c(Cl)c([N+](=O)[O-])c1Cl`, the “activity, negative = inhibition” value is -5.24% [at 11.4 µM].

The AC50 is the midpoint of the concentration-response curve, whichever way the signal moves. Consider `Cc1onc(-c2c(Cl)cccc2Cl)c1C(=O)N1CCc2ccccc2C1`, for which the AC50 is 3.98 µM (active).

For the compound `COC(=O)c1c(-n2c(C)cc(C=O)c2C)sc2c1CCCC2`, the half-maximal activity concentration (AC50) is 7.08 µM (active).

In the case of `O=C(Nc1cccc(C(=O)Nc2ccc(S(=O)(=O)O)c3cc(S(=O)(=O)O)cc(S(=O)(=O)O)c23)c1)Nc1cccc(C(=O)Nc2ccc(S(=O)(=O)O)c3cc(S(=O)(=O)O)cc(S(=O)(=O)O)c23)c1`, the “activity, negative = inhibition” value is 2.17%.

On to `COc1ccc(Oc2ncc3nc(CCc4ccccc4)c(=O)n(CCC#N)c3n2)cc1`, for which the AC50 is 1.58 µM (active).

Turning to `CCN1CCN(S(=O)(=O)c2ccc(Cl)c(C(=O)Nc3nnc(CC(C)C)s3)c2)CC1`, the AC50 was 14.1 µM (active).

For the compound `O=C(CSCc1ccccc1Cl)NNC(=S)Nc1ccccc1`, the AC50 is 4.47 µM (active).

Consider `CN(C)S(=O)(=O)c1ccc2c(c1)/C(=C/c1cc3c([nH]1)CCCC3)C(=O)N2`, for which the AC50 was 5.01 µM (active).

As to `CCOc1ccc(OCc2ccc(C(=O)NCc3cccnc3)o2)cc1`, the concentration at half-maximal activity (AC50) was 2.82 µM (active).

Turning to `COc1ccc(C(=O)[C@H](Br)[C@H](Br)C(=O)O)cc1`, the activity, negative = inhibition is 3.56% [at 11.4 µM].

Consider `CCOC(=O)C(=CNc1ncccc1C)C(=O)OCC`, for which the concentration at half-maximal activity (AC50) is 12.6 µM (active).

In the case of `N=C(N)SCCc1ccncc1`, the activity, negative = inhibition is 4.88% [at 11.4 µM].

For the compound `CCOC(=O)C(NC(=O)CC)(Nc1sc2c(c1C(=O)OC)CCN(C)C2)C(F)(F)F` (stereo not drawn), the AC50 is 12.6 µM (active).

Consider `O=C(COc1ccccc1)Nc1ccc(-c2nnc(-c3ccco3)o2)cc1`, for which the “activity, negative = inhibition” value was 18.1%.

In the case of `O=c1c(-c2cc(F)cc(F)c2)nc2cnc(N3CCOCC3)nc2n1-c1ccccc1`, the “activity, negative = inhibition” value was -17.5%.

In the case of `O=C(Nc1ccc(S(=O)(=O)N2CCCC2)cc1)c1ccc(CN2CCOCC2)cc1`, the activity, negative = inhibition is -3.74% [at 2.29 µM].

Turning to `COc1ccccc1NC(=O)CN1CCN(CC(=O)Nc2ccc(OCc3ccccc3)cc2)CC1`, the “activity, negative = inhibition” value is -17.7%.

Turning to `O=C(O)C1C2CCC(C2)C1C(=O)NCc1ccco1` (stereo not drawn), the “activity, negative = inhibition” value is 6.72%.

Take `CCN1C(=O)/C(=C2\SC(N3CCCCC3)=NC2=O)c2ccccc21`: the AC50 is 14.1 µM (active).

With `CCn1cc(C(=O)O)c(=O)c2cc(F)c(N3CCNCC3)nc21`, the activity, negative = inhibition was -15.4% [at 25.6 µM].

Regarding `COc1cccc(-c2noc(Cn3nc(C)c([N+](=O)[O-])c3C)n2)c1`, the AC50 was 14.1 µM (active).

As for `COc1cccc(/C=N/NC(=O)c2nc(-c3ccccc3)cc(-c3ccccc3)n2)c1`, the “activity, negative = inhibition” value was 11.4%.

On to `CC(C)(C)NC(=O)C(=O)NNC(=O)c1ccccc1`, for which the “activity, negative = inhibition” value was 5.58%.

In the case of `CSc1nc(O)c(Cc2ccccc2)c(=O)[nH]1`, the “activity, negative = inhibition” value is -2.8%.

As for `O=C(NCc1ccc(F)cc1)C(c1ccncc1)N(C(=O)c1csnn1)C1CC1` (stereo not drawn), the AC50 is 2 µM (active).

Regarding `CN(C)c1ncc2nc(-c3ccccc3)c(=O)n(CCC#N)c2n1`, the “activity, negative = inhibition” value is 3.78%.

Turning to `Cc1ccc(COc2coc(CO)cc2=O)cc1`, the “activity, negative = inhibition” value is -20.6%.

Consider `CS(=O)(=O)N1CCC2(CCN(c3ccncc3)CC2)CC1`, for which the “activity, negative = inhibition” value is -8.79%.

As for `O=C(O)C1CCN(c2c([N+](=O)[O-])cc(C(F)(F)F)cc2[N+](=O)[O-])CC1`, the “activity, negative = inhibition” value is 4.13%.

On to `CC(=O)N(/N=C/c1cccc(C)c1)c1nc(-c2ccc(Br)cc2)cs1`, for which the “activity, negative = inhibition” value is -11.8%.

With `COCC(=O)N1CCC2(CC1)CN(Cc1cc(C(F)(F)F)cc(C(F)(F)F)c1)C2`, the “activity, negative = inhibition” value is -17%.

Consider `Cc1ccnc2nc(C(=O)OCC(=O)Nc3ccc4c(c3)OC(F)(F)O4)nn12`, for which the “activity, negative = inhibition” value is 24.8%.

Take `COc1cccc2c1OC1(C)CC2/C(=C(\C)O)C(=O)N1` (stereo not drawn): the “activity, negative = inhibition” value is -3.38%.

Turning to `CC(C)CO/N=C1/C[C@@H](O)[C@@H](O)[C@@H]2[C@@H]3C(=O)N(C[C@@H]4CCCO4)C(=O)[C@H]3CC[C@H]12`, the activity, negative = inhibition is -0.365% [at 11.4 µM].

With `CNC(=O)/C(C#N)=c1\s/c(=C/C(=O)OC)c(=O)n1-c1ccccc1`, the “activity, negative = inhibition” value was -3.36%.

Take `Cc1cccc(-c2nc(CN3CCCC(C(=O)NC4CCCCC4)C3)c(C)o2)c1` (stereo not drawn): the AC50 is 3.16 µM (active).

As for `COCC(=O)N1CCC2(CC1)CN(C(=O)Nc1ccc(OC)cc1)C2`, the “activity, negative = inhibition” value was -11.2%.

`O=C(NCCO)c1cc2c(s1)CCC2`: the “activity, negative = inhibition” value was -2.01%.

On to `O=C(O)NCC1CCCCC1` (tested in a mixture with another compound), for which the activity, negative = inhibition is -26.5% [at 11.4 µM].

As for `O=C(COc1ccccc1C(=O)N/N=C\c1ccc(O)c(O)c1)N/N=C/c1ccc(O)c(O)c1`, the activity, negative = inhibition is 12.4% [at 2.29 µM].

On to `S=C(NCc1ccco1)N1CCN(C(c2ccccc2)c2ccccc2)CC1`, for which the AC50 is 12.6 µM (active).

For `COc1ccc(NC(=O)N2CC3(CCN(S(C)(=O)=O)CC3)C2)cc1`, the “activity, negative = inhibition” value was -25.7%.

With `COc1ccc(C2/C(=C(/O)c3ccccc3)C(=O)C(=O)N2CC(C)O)c(OC)c1` (stereo not drawn), the “activity, negative = inhibition” value was -11.4%.

As for `COc1cccc(-c2cc(C(F)(F)F)nc(N3CCOCC3)n2)c1`, the AC50 is 28.2 µM (active).

On to `C=CCn1c(C)cc(C(=O)CN2C(=O)c3ccccc3C2=O)c1C`, for which the AC50 was 2.82 µM (active).

As for `C1CCC(N=C(NC23CC4CC(CC(C4)C2)C3)N2CCOCC2)CC1`, the “activity, negative = inhibition” value was -18.1%.

Consider `CC(C)=CCC/C(C)=C/CO/N=C1/C[C@@H](O)[C@@H](O)[C@@H]2[C@@H]3C(=O)N(Cc4ccccc4)C(=O)[C@H]3CC[C@@H]12`, for which the “activity, negative = inhibition” value was -7.78% [at 11.4 µM].

As for `O=C(OCn1ncc(Cl)c(Cl)c1=O)c1cccc(C(F)(F)F)c1`, the AC50 entry is “inactive”.
